SMILES strings stand for the structures. Activity calls are given as the source filed them. How the source made its calls: active means hit-call score of the fitted dose curve at least 0.9, where 1 is the maximum; inactive means score below 0.9.

Chain of Transcriptional activator Myb (Homo sapiens) (P10242 whole entry, looked up): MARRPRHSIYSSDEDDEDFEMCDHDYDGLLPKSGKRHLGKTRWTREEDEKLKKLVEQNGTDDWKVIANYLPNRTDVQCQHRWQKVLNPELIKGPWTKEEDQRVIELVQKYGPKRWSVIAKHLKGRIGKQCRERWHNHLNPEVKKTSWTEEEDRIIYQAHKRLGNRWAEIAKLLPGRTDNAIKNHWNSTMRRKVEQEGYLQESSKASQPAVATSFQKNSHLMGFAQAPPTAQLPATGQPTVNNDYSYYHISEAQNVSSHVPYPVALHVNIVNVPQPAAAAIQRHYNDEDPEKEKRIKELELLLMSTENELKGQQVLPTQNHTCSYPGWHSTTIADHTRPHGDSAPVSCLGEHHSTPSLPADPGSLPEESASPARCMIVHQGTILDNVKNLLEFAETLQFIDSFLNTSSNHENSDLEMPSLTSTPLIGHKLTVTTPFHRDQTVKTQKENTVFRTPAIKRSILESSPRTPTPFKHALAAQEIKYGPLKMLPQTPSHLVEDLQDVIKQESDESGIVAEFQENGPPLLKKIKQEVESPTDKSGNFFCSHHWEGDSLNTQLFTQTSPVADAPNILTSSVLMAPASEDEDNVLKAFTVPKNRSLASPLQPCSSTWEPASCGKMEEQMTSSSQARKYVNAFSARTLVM

The experiment has as its target Transcriptional activator Myb (Homo sapiens) (UniProt P10242). As to the kind of experiment: ATG_Myb_CIS: Attagene CIS-FACTORIAL HepG2 Assay for human Myeloblastosis (Myb) Proto-Oncogene Transcription Factor (AID 2282986). The following applies: HepG2 Attagene CIS-FACTORIAL Myb reporter transcription; actives raise or lower the signal. The method, then:
ATG_CIS is a cell-based, multiplexed-readout assay that uses HepG2, a human liver cell line, with measurements taken at 24 hours after chemical dosing in a 24-well plate.ATG_Myb_CIS is one of 52 assay component(s) measured or calculated from the ATG_CIS assay. It is designed to make measurements of mRNA induction, a form of inducible reporter, as detected with fluorescence intensity signals by Reverse transcription polymerase chain reaction (RT-PCR) and Capillary electrophoresis technology.Data from the assay component ATG_Myb_CIS was analyzed into 1 assay endpoint. This assay endpoint, ATG_Myb_CIS, was analyzed with bidirectional fitting relative to DMSO as the negative control and baseline of activity. Using a type of inducible reporter, measures of mRNA for gain or loss-of-signal activity can be used to understand the reporter gene at the transcription factor-level as they relate to the gene MYB. Furthermore, this assay endpoint can be referred to as a primary readout, because this assay has produced multiple assay endpoints where this one serves a reporter gene function. To generalize the intended target to other relatable targets, this assay endpoint is annotated to the dna binding intended target family, where the subfamily is MYB proteins.
Human liver HepG2 cells are transiently transfected with multiple reporter transcription units (MRTUs) in 6-well plates using FuGene 6 reagent (Roche; 3 ml FuGene/1 mg DNA). The MRTU constructs are regulated by a cis-regulating element (promoter). […] A major difference between the CIS and TRANS system is that in CIS activities of endogenous TFs are measured, whereas the TRANS assay evaluates changes in activities of exogenous, chimeric NR-Gal4 proteins. […] At the end of 24 hour incubation, total RNA was isolated using TriZol reagent (Invitrogen). The isolated RNA is then reverse-transcribed using oligo(dT) primer and Mo-MLV reverse transcriptase (Invitrogen) with DNAse I (Ambion) treatment for 30 min. The one-tenth of the produced cDNA was amplified by PCR using Taq DNA polymerase (Invitrogen) and two reporter sequence-specific primers. The PCR products were fluorescently labeled by primer extension with 6-arboxyfluorescein (6-FAM) 5'-labeled reporter sequence-specific primer (2 min at 95 C, 20 s at 68 C and 10 min at 72 C) and these products were digested with 5U of HpaI (New England Biolabs) for 2h at 37 C. The fragments were purified using Qiaquick PCR columns (Qiagen), analyzed on an ABI 3130xL genetic analyzer (Applied Biosystems) with peak positions identified by using a set of X-rhodamine (ROX)-labeled MapMarker1000 molecular weight standards (BioVentures). The raw capillary electrophoresis data was processed using Attagraph software (Attagene).
`O=C(O)c1cc[c]([Hg][Cl])cc1`: the result was inactive.

As for `CC1OC(C)OC(C)O1` (stereo not given), the compound was classed as inactive.

As to `COc1cc(OC)c(OC)cc1C=O`, the compound was called inactive. Same read-out and setting: the entry for `COc1cc(OC)nc(Oc2cccc(Oc3nc(OC)cc(OC)n3)c2C(=O)O)n1` is “inactive”; for `C[N+](C)(C)CC(=O)[O-]` it is “inactive”; for `N#CCCCl` it is “inactive”. Take `Cc1ccc(OP(=O)(Oc2ccc(C)cc2)Oc2ccc(C)cc2)cc1` (tested in a mixture with another compound): the call was inactive.

With `ClCC(Cl)Cl`, the call was inactive. Still for that read-out and setting: the entry for `O=C(O)COc1ccccc1` is “inactive”.

Turning to `Nc1ccccc1C(=O)OCCc1ccccc1`, the outcome was inactive.

`BrCBr`: the outcome was inactive.

On to `COC(=O)c1ccccc1S(=O)(=O)NC(=O)Nc1nc(C)cc(C)n1`, for which the compound was classed as inactive. Take `O=C1C=CC(=O)C=C1`: the compound was called inactive. As to `C[N+](C)=CCl`, the compound was called inactive. Same read-out and setting: in the case of `CCOC(=O)C1OC1(C)c1ccccc1` (stereo not given) it was “inactive”; in that of `C=C(Cl)CCl`, “inactive”. Turning to `CCCCCc1cc(O)cc(O)c1`, the call was inactive. On the same count and under the same terms, the entry for `O=S(=O)(c1ccccc1)c1ccccc1` is “inactive”. As to `CC(C)(Cl)Cl`, the compound was classed as inactive. On the same count and under the same terms, the entry for `CC[N+](=O)[O-]` is “inactive”; for `O=c1[nH]c(Cl)c(Cl)cc1Cl` it is “inactive”; for `O=[N+]([O-])c1cc([N+](=O)[O-])c2ccccc2c1` it is “inactive”. Turning to `O=[N+]([O-])O.O=[N+]([O-])O.[Cd]`, the compound was called inactive. Same read-out and setting: the entry for `O=S(=O)(O)O` is “inactive”; for `O=C(O)CCCc1ccc(N(CCCl)CCCl)cc1` it is “inactive”.

With `NNc1ccccc1`, the compound was classed as inactive.

On to `[CH3][Sn]([CH3])([Cl])[Cl]`, for which the outcome was inactive. Same read-out and setting: the entry for `C=COCCCl` is “inactive”; for `O=C(CCN1CC1)OCC(CO)(COC(=O)CCN1CC1)COC(=O)CCN1CC1` it is “inactive”. As a reminder, the AC50 is the midpoint of the concentration-response curve, whichever way the signal moves. Take `O=[N+]([O-])C=Cc1ccccc1`: the AC50 is 22.9 µM (active). On to `CC(=O)/C=C/c1ccccc1`, for which the result was inactive. On to `C[C@]12CC[C@H]3[C@@H](CC[C@@]45O[C@@H]4C(O)=C(C#N)C[C@]35C)[C@@H]1CC[C@@H]2O`, for which the compound was called inactive. Same read-out and setting: the entry for `C=C(Cl)Cl` is “inactive”; for `Oc1ccc(Cl)cc1` it is “inactive”. For the compound `O=C1Nc2ccc(Cl)cc2C(c2ccccc2)=NC1O` (stereo not given), the call was inactive. As to `COCC(=O)N(c1c(C)cccc1C)N1CCOC1=O`, the result was inactive. Still for that read-out and setting: the entry for `CN(C)CCC#N` is “inactive”. Regarding `CC(=O)C=Cc1ccccc1`, the AC50 was 128 µM (active). As for `CCC(C)c1cc(C(C)(C)C)cc(-n2nc3ccccc3n2)c1O` (stereo not given), the outcome was inactive. Still for that read-out and setting: the entry for `ClCCCCCCCl` is “inactive”.

These data come from PubChem BioAssay (EPA / NIEHS).
